High-throughput results as filed in PubChem.
An excerpt weighted towards active compounds, which were near 3.9% of everything screened.
Platelet DG rel – inhibitors of platelet dense granule secretion, primary screen, cell-based, MLPCN, human platelets; human platelet-rich plasma, SFLLRN dense granule ATP release, luminescence; inhibition, %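 (compounds screened at 7.5 µM in platelet-rich plasma)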; hit rate 0.22% among 300,000;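 active means mean replicate score, as percent of positive control, at or above 50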
PHOSPHO1 block – PubChem AID 1565 | inhibition, % at 13.3 µM | Phosphoethanolamine/phosphocholine phosphatase (Homo sapiens), Q8TCT1 | hit rate 1.1% among 290,000 | recombinant PHOSPHO1, absorbance phosphatase assay; in the data active means inhibition above about 60%
WT yeast gro inh – growth inhibition of WT strain, primary screen, mitochondrial fusion inhibitor project, WT and mutant strains, chemical genetic; mitochondrial fusion phenotypic screen; hit rate 2.1% among 190,000; inhibition, % at 10 µM; in the data active means inhibition above about 58%; tested in S. cerevisiae
SKKanGAS inh – S. pyogenes SKKanGAS growth inhibitors in kanamycin, primary screen, streptokinase expression inhibitor project, SKKanGAS strain, BacTiter-Glo luminescence | 6 h | inhibition, % at 7.5 µM | hit rate 1.3% among 300,000;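 active means mean replicate score, as percent of positive control median, at least 50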;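 further: strain carries kanamycin resistance gene driven by streptokinase promoter and grows in 40 µg/ml kanamycin; loss of luminescence reflects streptokinase promoter inhibition or plain growth inhibition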
TPT1 inh – Candida albicans TPT1 enzyme inhibitors, primary screen, biochemical, fluorescence polarization | inhibition, % at 5 µM | tRNA 2'-phosphotransferase TPT1 (Candida albicans SC5314) | recombinant caTPT1, FP RNA substrate dephosphorylation | hit rate 0.81% among 300,000 | AID 1962, 2009;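 active means inhibition above the mean of all tested compounds plus 3 SD, set per screening campaign, cut at about 24% in these data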
Rtt109 Vps75 – inhibitors of C. albicans Rtt109/Vps75 HAT, primary screen, biochemical, ThioGlo CoA-SH fluorescence, plate reader. purified Rtt109/Vps75, 4 h. inhibition, % at 34.9 µM. hit rate 0.16% among 330,000. AID 540336, 2011;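 active means inhibition of at least 50% in every replicate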
Target sequence (Q5AAJ8 whole entry, looked up): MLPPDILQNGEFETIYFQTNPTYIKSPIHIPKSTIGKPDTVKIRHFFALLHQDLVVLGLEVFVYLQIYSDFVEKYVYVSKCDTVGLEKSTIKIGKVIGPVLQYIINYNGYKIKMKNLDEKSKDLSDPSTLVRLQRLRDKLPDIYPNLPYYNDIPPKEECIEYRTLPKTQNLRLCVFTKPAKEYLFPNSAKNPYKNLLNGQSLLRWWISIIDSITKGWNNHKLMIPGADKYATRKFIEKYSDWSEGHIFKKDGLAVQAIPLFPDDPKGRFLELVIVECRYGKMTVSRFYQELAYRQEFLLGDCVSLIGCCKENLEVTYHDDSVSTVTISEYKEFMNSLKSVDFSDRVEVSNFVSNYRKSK
TPT1 inh confirm – Candida albicans TPT1 inhibitors, confirmation, biochemical, fluorescence polarization, triplicate | shares compounds with TPT1 inh | recombinant caTPT1, RNase T1 coupled | inhibition, % at 5 µM | hit rate 74% among 2,400 | AID 2149, 2009;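 active means inhibition above the primary screen limit, the mean inhibition of all tested compounds plus 3 SD, cut at about 25% in these data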
RNase T1 counter – RNase T1 inhibitors, counter-screen for TPT1 inhibitor project, biochemical, fluorescence polarization; shares compounds with TPT1 inh; RNase T1 cleavage, 1536-well; inhibition, % at 5 µM; hit rate 83% among 2,400;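 active means inhibition above the solvent-only control well mean plus 3 SD, limit set per screening run, cut at about 23% in these data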;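 further: inhibitors block cleavage so intact labeled substrate keeps polarization high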
Target sequence (P00651 whole entry, looked up): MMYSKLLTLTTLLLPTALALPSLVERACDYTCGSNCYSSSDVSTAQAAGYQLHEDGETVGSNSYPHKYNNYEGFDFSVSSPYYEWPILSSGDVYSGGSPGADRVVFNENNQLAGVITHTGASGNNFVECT
Large screens that a line does not name were inactive (follow-up assays come after a bar, where shown).

O=c1/c(=C\c2ccc(O)cc2)sc2n1C(c1ccccc1)C(c1ccccc1)=NN=2 (centres undefined)	TPT1 inh 62 | TPT1 inh confirm 65 | RNase T1 counter 76
Cc1ccc(C)c(N(CC(=O)N/N=C/c2ccc(-c3ccc([N+](=O)[O-])cc3)o2)S(=O)(=O)c2ccccc2)c1	TPT1 inh 41 | TPT1 inh confirm 51 | RNase T1 counter 61
Cc1noc(C)c1NC(=O)N(C)C[C@H]1Oc2c(NC(=O)C3CCCCC3)cccc2C(=O)N([C@H](C)CO)C[C@@H]1C	none (no result: Platelet DG rel, PHOSPHO1 block, WT yeast gro inh, SKKanGAS inh, TPT1 inh)
Cc1cc(C)c(OCC(=O)OCCNC(=O)c2cccnc2)c(C)c1	none
O=C(CSc1nc(-c2ccccc2)nc2c1CCCC2)N1CCOCC1	TPT1 inh 56 | TPT1 inh confirm 28 | RNase T1 counter 30
COc1ccc(NC(=O)CSc2ccc3nnc(CCNC(=O)c4ccccc4)n3n2)cc1	TPT1 inh 41 (no result: WT yeast gro inh) | TPT1 inh confirm inactive | RNase T1 counter inactive
Nc1c(C(=O)Nc2ccc(F)cc2)sc2nc(-c3ccco3)ccc12	TPT1 inh 28 | TPT1 inh confirm 25 | RNase T1 counter 33
COc1ccccc1C(=O)OCCc1ccccc1	none (no result: Platelet DG rel, PHOSPHO1 block, WT yeast gro inh, SKKanGAS inh, TPT1 inh)
Cn1cccc1/C=N\NC(=O)c1cncc(Br)c1	none (no result: WT yeast gro inh, Rtt109 Vps75)
Oc1sc(C=Nc2ccccc2)c2ccccc12	PHOSPHO1 block 65, TPT1 inh 119, Rtt109 Vps75 inconclusive | TPT1 inh confirm 105 | RNase T1 counter 104
CCOC(=O)/C(=C\C=C1/Sc2cc(OCC)c(OCC)cc2N1CC)C(C)=O	TPT1 inh 147 | TPT1 inh confirm 123 | RNase T1 counter 123
N#CC1=C(N)OC2=C(CC/C2=C\c2ccccc2)C1c1ccccc1 (centres undefined)	TPT1 inh 83 | TPT1 inh confirm 85 | RNase T1 counter 88
Cc1nc2c(C(=O)NCc3ccc4c(c3)OCO4)c[nH]n2c(=O)c1Cl	none
Cc1cccc(N2C(=O)c3cccc4cccc(c34)C2=O)c1	none (no result: WT yeast gro inh)
COc1ccc(CCNC(=O)CSc2nnc(C(C)N(C)C)n2Cc2ccccc2)cc1OC (centres undefined)	TPT1 inh 100 | TPT1 inh confirm inactive | RNase T1 counter inactive
CCCC(=O)Nc1ccc(C(=O)NNC(=O)c2cccs2)cc1	none
O=C(N/N=C/c1c(O)n(-c2ccc(Cl)cn2)c(=O)c2ccccc12)c1ccncc1	TPT1 inh 130.2 | TPT1 inh confirm 153.8 | RNase T1 counter 142.8
O=C1C(Cl)=C(NCC2CCCO2)C(=O)N1C1CCCCC1 (centres undefined)	none
COc1ccccc1Nc1nc(Cl)c(C=O)s1	TPT1 inh 45 | TPT1 inh confirm 70 | RNase T1 counter 83
O=[N+]([O-])c1ccc(Nc2ccccc2)c2nonc12	TPT1 inh 24.7 (no result: WT yeast gro inh) | TPT1 inh confirm 35.0 | RNase T1 counter 50.4
O=[N+]([O-])c1ccc(N2CCN(Cc3ccccc3)CC2)s1	TPT1 inh 31.1, Rtt109 Vps75 inconclusive (no result: WT yeast gro inh) | TPT1 inh confirm 38.0 | RNase T1 counter 50.1
COCCNC(=S)N/N=C/c1ccc(-c2ccc([N+](=O)[O-])cc2)o1	TPT1 inh 47 (no result: WT yeast gro inh) | TPT1 inh confirm 50 | RNase T1 counter 63
O=C(O)c1cc(S(=O)(=O)NCCCN2CCCC2=O)ccc1Cl	none (no result: Platelet DG rel, PHOSPHO1 block, WT yeast gro inh, SKKanGAS inh, TPT1 inh)
CCOC(=O)c1c(NC(=O)c2ccco2)sc2c1CCCCC2	none
O=c1cc(CSc2ccc(Cl)cc2)nc(-c2ccccc2)[nH]1	none
COc1ccc(N(C(=O)c2cccnc2)S(=O)(=O)c2cccc([N+](=O)[O-])c2)cc1	TPT1 inh 67.7 | TPT1 inh confirm inactive | RNase T1 counter inactive
CC1CCCC(C)N1C(=O)COC(=O)c1ccc(Br)o1 (centres undefined)	none (no result: Platelet DG rel, PHOSPHO1 block, WT yeast gro inh, SKKanGAS inh, TPT1 inh)
CCOc1ccc2ncc(S(=O)(=O)c3ccccc3)c(N3CCN(c4ccccc4)CC3)c2c1	none (no result: PHOSPHO1 block, WT yeast gro inh)
CC(C)C(C(=O)O)N1C(=O)/C(=C/c2cccn2C)SC1=S (centres undefined)	TPT1 inh 106 (no result: Platelet DG rel, SKKanGAS inh) | TPT1 inh confirm 125 | RNase T1 counter 134
CC(OC(=O)/C(C#N)=C/c1ccc(N(C)C)cc1)C(=O)N(C)Cc1ccccc1 (centres undefined)	TPT1 inh 107 (no result: WT yeast gro inh) | TPT1 inh confirm 115 | RNase T1 counter 114
N#CC1=C(N)OC2=C(CC/C2=C\c2ccccc2Cl)C1c1ccccc1Cl (centres undefined)	TPT1 inh 67 (no result: SKKanGAS inh) | TPT1 inh confirm 81 | RNase T1 counter 89
CC(=O)C1=NN(c2ccccc2)C(c2ccc3c(c2)OCO3)N1c1ccccc1 (centres undefined)	TPT1 inh 26.7 | TPT1 inh confirm 46.0 | RNase T1 counter 59.1
Cc1ccc(C#N)c(SCc2ccccc2F)n1	none (no result: WT yeast gro inh, Rtt109 Vps75)
COCCNC(=O)CCN1N=C(c2ccccc2)CCC1=O	none (no result: WT yeast gro inh)
COC(=O)c1sc2nc(CSc3nc4ccc(C)cc4[nH]3)[nH]c(=O)c2c1C	TPT1 inh 38.2 | TPT1 inh confirm 33.4 | RNase T1 counter 44.6
COc1ccc(-c2ccc3c(N)c(C(=O)c4ccc(OC)c(OC)c4)sc3n2)cc1	PHOSPHO1 block 63, TPT1 inh 54 | TPT1 inh confirm 60 | RNase T1 counter 70
CCN(CC)c1ccc(C=C2C(=O)OC(C)(C(C)(C)C)OC2=O)cc1 (centres undefined)	TPT1 inh 78 (no result: PHOSPHO1 block, WT yeast gro inh) | TPT1 inh confirm 162 | RNase T1 counter 152
COc1cc([N+](=O)[O-])ccc1-c1ccc(/C=N/NC(N)=O)o1	TPT1 inh 51 (no result: WT yeast gro inh) | TPT1 inh confirm 58 | RNase T1 counter 68
O=c1cc(O)c2sc(Nc3ccc(F)cc3)nc2[nH]1	TPT1 inh 35.1 | TPT1 inh confirm inactive | RNase T1 counter 28.8
Cc1ccc(C)c(S(=O)(=O)N2CCN(C(=O)C3CCN(C(=O)c4ccc(F)cc4)CC3)CC2)c1	none (no result: PHOSPHO1 block, WT yeast gro inh)
CC(C)(C)C(=O)NC(=S)NNC(=O)c1ccncc1	none
CCc1nc2c(c(=O)[nH]1)C1(CCCC1)Cc1ccccc1-2	none
COc1cccc(C(=O)N(C)Cc2c(C)nn(C3CCS(=O)(=O)C3)c2C)c1 (centres undefined)	none (no result: Platelet DG rel, PHOSPHO1 block, WT yeast gro inh, SKKanGAS inh, TPT1 inh)
O=C(NCCC1CCCCN1S(=O)(=O)c1ccccc1)C(=O)NC1CC1 (centres undefined)	none (no result: PHOSPHO1 block, WT yeast gro inh)
Cc1cc(C)cc(OCCNC(=O)c2ccc(Br)cc2)c1	none (no result: WT yeast gro inh)
CN(Cc1cccnc1)C(=O)c1ccc(Cl)c(NS(=O)(=O)c2ccc(F)cc2)c1	none (no result: Platelet DG rel, PHOSPHO1 block, WT yeast gro inh, SKKanGAS inh, TPT1 inh)
CCOc1ccc(C(C)NC(=O)c2cc(=O)[nH]c3ccccc23)cc1OCC (centres undefined)	none (no result: WT yeast gro inh)
